# Among all 48,000 compounds or so, about 13,000 (27%) showed an effect of 50% or more. Some of the results follow.
# Tested on: Wolbachia pipientis
# Test: Anti-Wolbachia Cell-Based Screen
# Type: functional
# Parameters: scale not given: in the data most compounds retested in dose-response had high values
# Conditions: 5 µM
row,SMILES,Percent Effect [%]
1,O=C(NCc1ccco1)[C@H]1CC[C@@H]2[C@@H](CCN2Cc2nccs2)O1.O=C(O)C(F)(F)F,5.491
2,CN1CCN(C(=O)c2ccccc2)CC(Cc2cc(N(C)C)ncn2)C1 (stereo not drawn),80.45
3,CCc1noc(C(C)N(C)CC(=O)Nc2ccc(C)cc2)n1 (stereo not drawn),3.049
4,FC(F)(F)c1cccnc1N1CCC(OC2CCOCC2)CC1,1.629
5,N#Cc1ccc(CNC(=O)NC2CCN(c3ncccn3)CC2)cc1,5.422
6,O=C(c1ccco1)N1CC(S(=O)(=O)c2ccc(Cl)cc2)C1,72.73
7,CC(C)=CCNC1CCCN(c2ccc(C)nn2)C1 (stereo not drawn),-19.9
8,O=S(=O)(c1cc2ccccc2o1)N1CCCC1,-2.177
9,COCc1nc2nc(O)c3c(n2n1)NC(=O)CC3c1ccc(SC)cc1 (stereo not drawn),-7.854
10,Cc1cccc(CN2CCCC3(CCN(C4CCSCC4)C3)C2=O)c1 (stereo not drawn),-3.098
11,CNc1ncc(CN(C)Cc2cc(O)c3cc(C)cc(C)c3n2)cn1,2.553
12,CCC(C)N1CCc2c(C(=O)N(C)Cc3ccccn3)nn(C)c2C1 (stereo not drawn),-11.92
13,Cc1ccc(N2C[C@H]3CCC[C@@H](CN4CCOCC4)[C@H]3C2)nn1.O=C(O)C(F)(F)F,7.309
14,Cn1c(Nc2ccc(F)cc2)c(C#N)c(=O)n(C)c1=O,7.851
15,CCN1CCC(NN2CCN(C)CC2)CC1,4.072
16,Cc1cnc(NC2CCc3c(ccc(=O)n3CC3CC3)C2)nc1 (stereo not drawn),-5.786
17,Cc1nc(-c2ccccc2)n(CC(=O)N(C(C)C)C(C)C)n1,7.414
18,CC(NC(=O)NC1CCN(Cc2ccncc2)CC1)c1cccc(F)c1 (stereo not drawn),10.76
19,CC(=O)NCCC1CCCCN1C(=O)c1cccc(CCC(C)(C)O)c1 (stereo not drawn),90.48
20,O=C(O)C(F)(F)F.O=C(c1ccccc1F)N1CCCn2c(CN3CCCCC3)nnc2C1,18.71
21,Clc1ccccc1-c1nnc(CN2CCCC2Cn2cncn2)o1 (stereo not drawn),104.1
22,O=C(O)C(F)(F)F.O=C(O)C(F)(F)F.c1ccc(CN2CCc3ncnc(-c4cccnc4)c3CC2)nc1,17.47
23,CC(C)NC(=O)[C@@H]1Cc2[nH]cnc2CN1CCCc1ccccc1,-2.135
24,COc1ncc(NS(=O)(=O)c2cccc(C)c2)c(OC)n1,20.6
25,COc1ncccc1CN1Cc2nccn2CC(Cn2cccn2)C1 (stereo not drawn),99.64
26,CCn1ncc(CN2CCN(C(=O)Cn3cc(Br)c(C)n3)CC2)c1C,124.7
27,Cc1nc(N2CCCC2)nc2c1CCN(C(=O)CN(C)C)CC2.O=C(O)C(F)(F)F,-8.605

row,SMILES,Percent Effect [%]
1,CCn1nc(C)cc1S(=O)(=O)N1CCC2(CCCN(C(C)C)C2=O)C1 (stereo not drawn),-24.78
2,CCn1cc(NC(=O)NCCN2CCc3ccccc3C2)cn1,123.6
3,COCC(=O)N1CCC(c2noc3nc(C)cc(C(F)(F)F)c23)CC1,-9.714
4,CN(C)C(=O)NCC1CC2(CO1)CN(c1nncs1)C2 (stereo not drawn),109.2
5,O=C(NCCCNC(=O)C1CCC1)NCCn1cccc1,-4.539
6,COc1ccc(C)cc1-n1c(COC(C)C)n[nH]c1=O,0.04984
7,Cc1oc(C(=O)O)cc1S(=O)(=O)Nc1cc(Cl)ccc1F,4.903
8,COc1cc(CNc2cnn(C)c2)cc2c1OCCO2,-0.1017
9,CS(=O)(=O)N[C@H]1CN(C(=O)CCc2ccc(=O)[nH]n2)C[C@@H]1C1CC1,-10.51
10,CN(C)c1ncc2c(O)nc(C3CCNCC3)cc2n1.Cl,122.5
11,CCn1cc(CN2CCCC(COc3ccc(F)cc3)C2)cn1 (stereo not drawn),31.54
12,CNC(=O)c1ccc(C(=O)N2CCCC(n3nc(C)cc3C)C2)cn1 (stereo not drawn),97.01
13,CNS(=O)(=O)c1ccc(CN2CCN3CCNC(=O)C3C2)cc1 (stereo not drawn),-0.7065
14,CC(=O)N1CCc2[nH]nc(C(=O)N3CC=CC3)c2C1,-70.9
15,COCC1Cn2nnc(-c3cnn(C)c3)c2CN1Cc1ccco1.O=C(O)C(F)(F)F (stereo not drawn),-7.435
16,CC(NCC1CCN(CCO)CC1)c1ccc(C(F)(F)F)cc1 (stereo not drawn),4.315
17,CC1CN(Cc2cccc(C#N)c2)CCN1c1ccc2nncn2n1 (stereo not drawn),-2.779
18,O=C(NCc1ccco1)[C@H]1C[C@@H]2CCN(c3ncccn3)C[C@H]2O1.O=C(O)C(F)(F)F,105.1
19,Cc1nn(C)c(Cl)c1C1CCCN1C(=O)c1ccc(N(C)C)nn1 (stereo not drawn),-10.16
20,CCN1CCC2(CCC1=O)CN(c1cnc3ccccc3n1)CCN2C (stereo not drawn),10.67
21,O=C(NCCNc1ncccn1)C1CC(=O)N(CC(F)(F)F)C1 (stereo not drawn),1.939
22,CC(C)N1CCC(C(=O)N[C@H](C(=O)O)c2cccc(F)c2F)CC1,23.96
23,Cc1cccc(CN2C(=O)C[C@H]3[C@@H]2CCN3Cc2ccc(F)cc2)n1.O=C(O)C(F)(F)F.O=C(O)C(F)(F)F,93.32
24,O=C(O)c1ccccc1CN1CCC2(Cc3ccccc3CNC2=O)C1 (stereo not drawn),101.8
25,CCC(C)NC(=O)CCNC(=O)c1c[nH]cc1-c1cccc(OC)c1 (stereo not drawn),-21.59
26,CCOC(C)C(=O)N(C)C1CCN(c2ccc(OC)cc2)CC1 (stereo not drawn),-2.729

# — ChEMBL document CHEMBL3988442, “University of Dundee, Small-Polar-MMV Screening Library” (2021)
